# Compound activity from PubChem.
# HP1b binding inh: blocks HP1-beta chromodomain binding to methylated histone tails; AlphaScreen HP1-beta / biotin-H3K9me3 peptide binding; Potency, µM (titrated, usually from 114 µM), actives largely listed as inhibitors; 390,000 compounds, 0.56% hits; AID 540317; further: nearly all actives have a fitted effect of over 70% in size
#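 AlphaScreen: HP1-beta (50 nM) preformed 30 min with biotin-H3(1-18)K9me3 peptide (50 nM) in PBS pH 7.4, 0.01% Tween-20. Compound added for 30 min at RT, then streptavidin donor/nickel chelate acceptor beads (10 ug/mL) for 30 min.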
# Sfp inh: Sfp phosphopantetheinyl transferase inhibition. Biochemical Sfp PPTase activity, qHTS. Potency, µM, usual class: inhibitors. 310,000 compounds, 3.5% hits;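 further: the enzyme is Sfp with the accession as filed and its product quenches rhodamine fluorescence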
#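 Buffer: 50 mM Hepes-Na pH 7.6, 10 mM MgCl2, 0.01% Nonidet P-40, 0.01% BSA. Enzyme 15 nM, pre-exposed to compound 15 min; substrates then added and fluorescence change tracked over 30 min.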
# JMJD2A Tudor: JMJD2A Tudor domain (human) inhibition | O75164 | AlphaScreen JMJD2A-Tudor / H3K4me3 peptide binding | Potency, µM (series often up to 114 µM), usual class: inhibitors | 390,000 compounds, 4.4% hits; further: nearly all actives have a fitted effect of over 50% in size
# G9a block: G9a (human) methyltransferase inhibition; Q96KQ7; 350,000 compounds, 8.8% hits; AID 504332; G9a H3K9 monomethylation, AlphaScreen, 2 h; Potency, µM (highest dose often 102 µM), usual class: inhibitors; further: nearly all actives have a fitted effect of over 75% in size
#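 Using a bead-based AlphaScreen, monomethylated H3K9 product from 2 h room-temperature reactions (G9a 20 nM, peptide 500 nM, SAM 20 uM) was detected with 0.5 ug/mL rabbit anti-H3K9me1 antibody.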
# BAZ2B block: BAZ2B (human) inhibition; AlphaScreen BAZ2B-H3K14Ac peptide displacement; 360,000 compounds, 4.4% hits; AID 504333; Potency, µM (series often up to 114 µM), actives largely listed as inhibitors; Q9UIF8; further: nearly all actives have a fitted effect of over 60% in size
#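 Inhibition is scored as reduced AlphaScreen emission. The BAZ2B/b-H3(5-23)K14Ac complex (50 nM each) in PBS pH 7.4, 0.01% Tween-20 meets compound (up to 110 uM) for 30 min at RT before bead addition.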
# L3MBTL1 block: L3MBTL1 (human) inhibition; Q9Y468; AlphaScreen L3MBTL1–H3K9me1 peptide binding; Potency, µM (highest dose often 57.1 µM), actives largely listed as inhibitors; 230,000 compounds, 0.66% hits; further: nearly all actives have a fitted effect of over 60% in size
# Target sequence (Q9Y468 whole entry, looked up): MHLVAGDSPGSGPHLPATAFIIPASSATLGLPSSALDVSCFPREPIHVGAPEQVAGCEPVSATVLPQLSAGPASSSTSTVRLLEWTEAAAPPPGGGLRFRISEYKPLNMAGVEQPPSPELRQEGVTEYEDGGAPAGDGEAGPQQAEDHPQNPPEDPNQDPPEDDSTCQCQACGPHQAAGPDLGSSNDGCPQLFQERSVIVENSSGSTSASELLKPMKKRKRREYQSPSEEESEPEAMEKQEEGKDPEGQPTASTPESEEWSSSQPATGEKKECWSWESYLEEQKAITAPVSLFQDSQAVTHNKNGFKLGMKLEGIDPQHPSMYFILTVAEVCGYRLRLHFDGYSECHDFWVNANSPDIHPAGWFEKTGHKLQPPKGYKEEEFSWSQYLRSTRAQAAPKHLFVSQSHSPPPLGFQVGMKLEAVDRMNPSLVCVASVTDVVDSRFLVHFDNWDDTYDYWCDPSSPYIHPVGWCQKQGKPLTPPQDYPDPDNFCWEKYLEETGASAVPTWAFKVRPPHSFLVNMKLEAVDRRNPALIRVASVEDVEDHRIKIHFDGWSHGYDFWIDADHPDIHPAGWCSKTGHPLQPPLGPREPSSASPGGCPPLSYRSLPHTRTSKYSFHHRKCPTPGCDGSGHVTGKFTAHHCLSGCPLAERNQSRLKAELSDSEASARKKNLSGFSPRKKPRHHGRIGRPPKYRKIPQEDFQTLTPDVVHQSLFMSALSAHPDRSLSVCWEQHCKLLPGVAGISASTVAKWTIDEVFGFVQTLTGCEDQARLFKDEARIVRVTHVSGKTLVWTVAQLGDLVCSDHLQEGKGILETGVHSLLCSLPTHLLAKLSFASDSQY
#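 L3MBTL1 50 nM + b-AHA-H3(1-15)K9me1 75 nM, 30 min RT; compound added, 30 min RT; streptavidin donor/Ni-chelate acceptor beads 10 ug/mL each final, 30 min RT dark; AlphaScreen read.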
# Numbers stand for hits; . = inactive; ? = inconclusive; / = no result given; [ ] = dose if it differs, or a comment. An excerpt weighted towards active compounds, which were near 12% of everything screened. The call rests on the fitted dose curve; in most records, active means well fitted curve in the direction sought with a large enough effect; inconclusive means small, poorly fitted or top-dose-only effect, or another doubt; inactive means no such curve, though single readings can be large; an effect the other way counts as inactive or inconclusive.
SMILES,HP1b binding inh,Sfp inh,JMJD2A Tudor,G9a block,BAZ2B block,L3MBTL1 block
COc1ccc(OC)c(NC(=S)NCCCN2CCOCC2)c1,.,50.1µM,.,?,.,.
CCOC(=O)c1c(C)oc2nc(C)nc(NCc3ccccc3OC)c12,.,/,.,.,.,/
CCOc1ccccc1NC(=O)c1sc2nc(-c3ccc(OC)cc3)ccc2c1N,.,/,.,.,.,/
S=C(NCCN1CCOCC1)C(=S)NCCN1CCOCC1,.,/,?,/,/,/
Cc1ccc(-n2c(-c3ccccc3)n[nH]c2=S)cc1,.,79µM,2.2µM,0.89µM,?,.
CC(=O)c1ccc(N2CC(C)(C)C2=O)cc1,.,.,.,.,.,?
CCOc1ccc(NC(=O)CSc2nnc(-c3ccco3)n2N)cc1,.,.,.,.,.,/
O=C(O)c1cnc2[nH]c3ccccc3n2c1=O,.,.,?,50µM,.,.
CCN(c1ccc(OC)cc1)S(=O)(=O)c1ccc(-c2ccc(=O)[nH]n2)o1,.,.,.,?,.,/
Cc1cc(O)c(/C=N/Nc2cccc(Cl)c2)c(=O)o1,.,.,.[11.4 µM],2.2µM,.,.
CC(/C=N/NC(=O)c1cccnc1)=C\c1ccccc1,.,.,.,.,/,/
O=C(NC1CCCCC1)C(=S)NCCc1ccccc1,.,28µM,.,11µM,.,.
CC(C)c1ccccc1NC(=O)CNCCOc1ccccc1F,?,.,28µM,.,50µM,/
CS(=O)(=O)c1ccc(Cl)c(NC(=O)COC(=O)CNC(=O)c2ccc3ccccc3c2)c1,.,/,.,.,.,.
CCC(C)[C@@H]1NC(=O)N(CCCN2CCCC2=O)C1=O (some centres undefined),.,.,.,.,.,/
CCC(OC(=O)c1cccs1)C(=O)NCc1ccc2c(c1)OCO2 (centres undefined),.,.,100µM,.[12.7 µM],.,.[11.4 µM]
COc1ccc(-c2nc3ccccc3nc2-c2ccc(OC)c(OC)c2)cc1OC,.,.,.,20µM,.,.
CC(OC(=O)C1=COCCO1)C(=O)Nc1ncc(Cl)cc1Cl (centres undefined),.,/,.,.,.,.
O=C(c1ccccc1O)N(Cc1ccccc1)Cc1ccccc1,/,/,.,/,/,/
COc1cc(/C=N/NC(=O)c2cccs2)ccc1O,.,.,.,/,.,.
C[n+]1nc(Nc2ccccc2)sc1-c1ccc(O)cc1,.,.,.,?,.,.
COc1ccccc1/C=C/C=N/n1c(-c2cc(C)[nH]n2)n[nH]c1=S,.,.,7.9µM,1.6µM,?,.
Cc1cc(C(=O)Nc2ccccc2N2CCOCC2)c(C)o1,.,?,.,56.2µM,.,.
CCC1(OC(=O)CN(C)C)C(=O)OCc2c1cc1n(c2=O)Cc2cc3c(N)cccc3nc2-1 (centres undefined),.,/,15.8µM,/,/,/
CC1(c2ccccc2)NC(=O)N(CC(=O)Nc2ccccc2N2CCCCC2)C1=O (centres undefined),.,/,.,.[0.501 µM],.,.
SMILES,HP1b binding inh,Sfp inh,JMJD2A Tudor,G9a block,BAZ2B block,L3MBTL1 block
Cc1nc2sc(C(c3ccc(Cl)cc3)N3CCN(C(=O)c4ccco4)CC3)c(O)n2n1 (centres undefined),.,.,.,.,.,.
O=C(NCc1ccccn1)/C(=C/c1ccco1)NC(=O)c1ccccc1,.,79µM,.,.,.,.
CCN(c1ccccc1)S(=O)(=O)c1ccc(C(=O)Nc2nnc(CSC)o2)cc1,.,.,.,?,?,.
O=C(Nc1ccccc1[N+](=O)[O-])c1csnn1,.,/,.,?,?,/
O=C(O)c1ccc(Cl)c(NC(=S)NC(=O)c2ccccc2[N+](=O)[O-])c1,.,50.1µM,.,31.6µM,.,/
CCN(CC)S(=O)(=O)c1cccc(C(=O)OCC(=O)NCCN2C(=O)CSC2=O)c1,.,/,.,.[2.33 µM],.,.
COc1ccc(S(=O)(=O)c2cc3cc(C(C)(C)C)cc(O)c3oc2=O)cc1,.,/,?,16µM,25µM,/
Cc1cc(O)c2ccccc2c1O,/,.,/,?,/,/
O=C(Cn1c(SCc2ccccc2F)nc2cccnc21)Nc1ccc(F)c(Cl)c1,.,/,.,?,.,/
Cc1n[nH]c(=S)n(NC(=O)/C=C/C(=O)Nn2c(=S)[nH]nc(C)c2=O)c1=O,?,?,13µM,?,25µM,?
CC(=O)CSc1nc2cc3c(cc2cc1C#N)OCCO3,.,.,.,1µM,.,/
CCn1nc(NS(=O)(=O)c2ccc([N+](=O)[O-])cc2)c2cc3ccccc3nc21,.,.,.,45µM,?,/
CCOCCCNC(=S)N1CCN(c2nc(-c3ccccc3)cs2)CC1,.,.,?,?,50.1µM,.
Cc1[nH][nH]c(=O)c1N=Nc1ccc(Cl)cc1,.,.,.,?,.,/
Cc1c(C#N)c(O)n(CCO)c(=O)c1N=Nc1ccc(S(N)(=O)=O)cc1,.,.,.,.,79.4µM,/
Cc1ccc(-n2ncc(C(=O)Nc3c(Cl)cccc3Cl)c2C2CCNCC2)cc1,.,/,.,.,.,/
Cc1nc(NC(=O)CN2CCN(c3cccc(Cl)c3)CC2)sc1C(=O)N(C)C,.,.,.,/,.,/
Cn1c(=O)c2c(c3ccccc31)OC(=O)CC2c1cccc(F)c1 (centres undefined),.,/,.,.,.,/
COc1cccc(C(=O)N2CCN(Cc3ccccc3[N+](=O)[O-])CC2)c1,?,.,22.4µM,11.2µM,?,.
O=C(N/N=C/c1cccn1-c1cccc(C(=O)O)c1)Nc1ccccc1,.,.,?,.,79µM,?
O=C(O)CC(Sc1n[nH]c(=S)s1)C(=O)O (centres undefined),.,15.8µM,44.7µM,/,79.4µM,.
